Test results as given in PubChem BioAssay (NCATS).
Values joined by “and” are separate entries in the source; they are usually repeats but may differ in a detail not shown here. Identical values can stand only once. Inconclusive results are not listed. Where a call stands in place of a potency, no number is given. The source holds several records for some structures; these can differ, active in one and inactive in another. Values without a mark were called inactive. Active and inactive are the calls of the source. Calls come from the whole dose curve; as a rule, active = well fitted inhibition curve with a large enough effect; inconclusive = small, poorly fitted or top-dose-only effect; inactive = flat fitted curve, though single readings scatter.

Tested on: not listed separately
Assay: Drug repurposing screens with cells derived from glioblastoma tumor samples (AID 1345199); note: nearly all actives have a fitted effect of over 40% in size
Details: GBM patient neurospheres viability, ATP luminescence, 48 h; at 99.2 µM (top of the series); tumour line C
Method in brief: (§1)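 Four patient lines of CD133+ GBM neurospheres were screened at several concentrations; hits were retested in those lines plus three slower-growing GBM lines, using 48-hour treatment and ATP-based viability.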
Potency is the fitted concentration of half-maximal effect.

Q: Which activity, negative = cell killing does the source give for `CCCCC(CC)COC(=O)c1ccccc1C(=O)O` (stereo not given) here?
A: -7.68%

Q: For `O=C(NO)c1ccccc1`, which activity, negative = cell killing is on record?
A: -13.7%

Q: Which activity, negative = cell killing does the source give for `COC(=O)c1c(Cl)c(Cl)c(C(=O)OC)c(Cl)c1Cl` here?
A: -5.72%

Q: For `CCCC(=O)c1cc(O)c(O)cc1O`, which activity, negative = cell killing is on record?
A: -23.6%

Q: With `CC(C)(c1ccc(O)cc1)c1ccc(O)cc1` as the compound, how does the activity, negative = cell killing read?
A: -43.4%

Same assay, conditions: GBM patient neurospheres viability, ATP luminescence, 48 h; tumour line A

Q: With `C[C@@]12CCC[C@H]1[C@@H]1CC[C@H]3C[C@@H](O)CC[C@]3(C)[C@H]1CC2` as the compound, how does the Potency read?
A: 7.08 µM (active)

Q: Which Potency does the source give for `CO[C@@H]1[C@@H](O[C@@H]2O[C@H](C)[C@@H](O[C@H]3C[C@@](C)(O)[C@@H](O)[C@H](C)O3)[C@H](N(C)C)[C@H]2O)[C@@H](CC=O)C[C@@H](C)[C@@H](O[C@@H]2CC[C@H](N(C)C)[C@@H](C)O2)/C=C/C=C/C[C@@H](C)OC(=O)C[C@H]1OC(C)=O` here?
A: 15.8 µM (active)

Q: For `Cc1cc(O)c2c(O)c3c(O)cccc3cc2c1`, which Potency is on record?
A: 14.1 µM (active)

Q: Which Potency does the source give for `CCN1C(=O)c2ccccc2C1Nc1ccc(OCCN2CCCCC2)cc1` (stereo not given) here?
A: 7.94 µM (active)

Q: With `N#C/C(=C1/SC[C@@H](c2ccc(Cl)cc2Cl)S1)n1ccnc1` as the compound, how does the Potency read?
A: 11.2 µM (active) and 20 µM (active)

Q: Which Potency does the source give for `COC(=O)C1=C(C)NC(COC(N)=O)=C(C(=O)OC(C)C)C1c1cccc(Cl)c1Cl` (stereo not given) here?
A: 8.91 µM (active)

Q: With `CN1CCC(N(Cc2cccs2)c2ccccc2)CC1` as the compound, how does the Potency read?
A: 10 µM (active)

Q: With `c1ccc(C(O[C@H]2CCCN(CCc3ccc4c(c3)OCO4)C2)c2ccccc2)cc1` as the compound, how does the Potency read?
A: 11.2 µM (active)

Q: For `NC(=O)COCCN1CCN(C(c2ccccc2)c2ccc(Cl)cc2)CC1` (stereo not given), which Potency is on record?
A: 5.01 µM (active)

Tested on: astro (control astrocytes)
Assay: as above
Details: viability, ATP luminescence, 48 h; series mostly up to 45.9 µM
Method in brief: as §1

Q: Which Potency does the source give for `C[C@H](CN1CCCC1)C(=O)c1ccc(C(F)(F)F)cc1` here?
A: inactive

Q: Which Potency does the source give for `CN1C(CSCC(F)(F)F)Nc2cc(Cl)c(S(N)(=O)=O)cc2S1(=O)=O` (stereo not given) here?
A: inactive

Q: With `O=C(O)c1ccccc1S` as the compound, how does the Potency read?
A: inactive

Q: Which Potency does the source give for `CCCCC(CC)COC(=O)c1ccccc1C(=O)O` (stereo not given) here?
A: inactive

Q: Which Potency does the source give for `O=C(Nc1ccc(Cl)cc1)Nc1ccc(Cl)c(C(F)(F)F)c1` here?
A: 10 µM (active)

Q: For `C[C@@]12CCC[C@H]1[C@@H]1CC[C@H]3C[C@@H](O)CC[C@]3(C)[C@H]1CC2`, which Potency is on record?
A: inactive

Q: Which Potency does the source give for `CO[C@@H]1[C@@H](O[C@@H]2O[C@H](C)[C@@H](O[C@H]3C[C@@](C)(O)[C@@H](O)[C@H](C)O3)[C@H](N(C)C)[C@H]2O)[C@@H](CC=O)C[C@@H](C)[C@@H](O[C@@H]2CC[C@H](N(C)C)[C@@H](C)O2)/C=C/C=C/C[C@@H](C)OC(=O)C[C@H]1OC(C)=O` here?
A: inactive

Q: Which Potency does the source give for `Cc1cc(O)c2c(O)c3c(O)cccc3cc2c1` here?
A: inactive

Q: For `Cc1cc(C(C)(C)C)c(O)c(C(C)(C)C)c1`, which Potency is on record?
A: inactive

Q: For `COc1cc(C=O)ccc1O`, which Potency is on record?
A: inactive

Q: Which Potency does the source give for `O=C(NO)c1ccccc1` here?
A: inactive

Q: With `CCN1C(=O)c2ccccc2C1Nc1ccc(OCCN2CCCCC2)cc1` (stereo not given) as the compound, how does the Potency read?
A: inactive

Q: For `Cc1ccccc1N1CCN(CCc2nnc3n2CCCC3)CC1`, which Potency is on record?
A: inactive

Q: For `CC(C(O)c1ccccc1)N(C)CCOC(c1ccccc1)c1ccccc1` (stereo not given), which Potency is on record?
A: inactive

Q: Which Potency does the source give for `O=P(O)(O)OCC(O)CO` (stereo not given) here?
A: inactive

Q: For `N#C/C(=C1/SC[C@@H](c2ccc(Cl)cc2Cl)S1)n1ccnc1`, which Potency is on record?
A: inactive

Q: For `CN1CCC(=C2c3ccccc3CCc3cccnc32)CC1`, which Potency is on record?
A: inactive

Q: With `COC(=O)c1c(Cl)c(Cl)c(C(=O)OC)c(Cl)c1Cl` as the compound, how does the Potency read?
A: inactive

Q: For `CCCCC/C=C\C/C=C\CCCCCCCC(=O)NC(C)c1ccccc1` (stereo not given), which Potency is on record?
A: inactive

Q: Which Potency does the source give for `Oc1ccccc1` here?
A: inactive

Q: For `O=C1CC2(CCCC2)CC(=O)N1CCNCC1COc2ccccc2O1` (stereo not given), which Potency is on record?
A: inactive

Q: Which Potency does the source give for `O=C(O)CCC(=O)OC[C@@H](NC(=O)C(Cl)Cl)[C@H](O)c1ccc([N+](=O)[O-])cc1` here?
A: inactive

Q: Which Potency does the source give for `CCCCCCCCCCCCCC[N+](C)(C)C` here?
A: 10 µM (active)

Q: With `O=C(CCCCCCCCC#CI)Oc1ccccc1` as the compound, how does the Potency read?
A: inactive

Q: Which Potency does the source give for `CO/N=C(/C(=O)N[C@@H]1C(=O)N2C(C(=O)[O-])=C(C[n+]3ccn4ncccc43)CS[C@H]12)c1nsc(N)n1` here?
A: inactive

Q: Which Potency does the source give for `Cc1ncc(CO)c(CO)c1O` here?
A: inactive

Q: With `N=C(N)c1ccc(OCCCOc2ccc(C(=N)N)cc2)cc1` as the compound, how does the Potency read?
A: 11.2 µM (active)

Q: For `C[N+]1(CC2COC(c3ccccc3)(c3ccccc3)O2)CCCCC1` (stereo not given), which Potency is on record?
A: inactive

Q: Which Potency does the source give for `CCCCC(=O)OCC(=O)[C@H]1[C@H](C)C[C@H]2[C@@H]3C[C@H](F)C4=CC(=O)C=C[C@]4(C)[C@@]3(F)[C@@H](O)C[C@@]21C` here?
A: inactive

Q: With `CN1CCC(N(Cc2cccs2)c2ccccc2)CC1` as the compound, how does the Potency read?
A: inactive

Q: For `CC(=O)[C@@]1(O)CC[C@H]2[C@@H]3C[C@H](C)C4=CC(=O)CC[C@]4(C)[C@H]3CC[C@@]21C`, which Potency is on record?
A: inactive

Q: For `c1ccc(C(O[C@H]2CCCN(CCc3ccc4c(c3)OCO4)C2)c2ccccc2)cc1`, which Potency is on record?
A: inactive

Q: For `CN1CCC(Nc2ncc3ncnc(Nc4ccc(F)c(Cl)c4)c3n2)CC1`, which Potency is on record?
A: 17.8 µM (active)

Q: Which Potency does the source give for `NC(=O)COCCN1CCN(C(c2ccccc2)c2ccc(Cl)cc2)CC1` (stereo not given) here?
A: inactive

Q: With `C[C@@H](C1=C(CCN(C)C)Cc2ccccc21)c1ccccn1` as the compound, how does the Potency read?
A: inactive

Q: For `O=C(COCCOCCOCC(=O)Nc1c(I)cc(I)c(C(=O)O)c1I)Nc1c(I)cc(I)c(C(=O)O)c1I`, which Potency is on record?
A: inactive
